Pol kappa inh – qHTS for Inhibitors of Polymerase Kappa. DNA polymerase kappa (Homo sapiens), Q9UBT6. AID 588579, 2011. Potency, µM (highest dose often 107 µM), inactives show at the highest dose activity, negative = inhibition, usual class: inhibitors. actives 0.53% (n = 400,000). purified Pol kappa, fluorescent DNA synthesis assay, 10 min; also: % is scaled to controls: 0 for no effect and ±100 for the full control effect
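Activity was followed as the change in fluorescence between reads at 0 and 10 min after starting the reaction with 50 nM substrate. Beforehand, 10 nM polymerase had been preincubated with compound for 15 min at room temperature.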
FEN1 inhibitor – qHTS Assay for the Inhibitors of Human Flap endonuclease 1 (FEN1). P39748. AID 588795, 2011. actives 0.35% (n = 390,000). Recombinant FEN1 flap cleavage, fluorescence, 15 min. Potency, µM (highest dose often 114 µM), without a hit: at the top dose activity change, negative = inhibition, hits mostly inhibitors; also: % is scaled to controls: 0 for no effect and ±100 for the full control effect; nearly all actives have a fitted effect of over 65% in size
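Potency values derive from four-parameter Hill fits of normalized qHTS data. The reaction used 10 nM FEN1 preincubated 15 min at room temperature with compound, then 50 nM DNA substrate, read at 0 and 15 min.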
WRN inhibitor – qHTS for Inhibitors of WRN Helicase; AID 651768, 2012; Potency, µM (titrated, usually from 114 µM), for the others: top-dose activity change, negative = inhibition, actives largely listed as inhibitors; WRN helicase unwinding, fluorescent forked duplex, kinetic; actives 0.46% (n = 360,000); Bifunctional 3'-5' exonuclease/ATP-dependent helicase WRN (Homo sapiens), Q14191; also: % is scaled to controls: 0 for no effect and ±100 for the full control effect; nearly all actives have a fitted effect of over 55% in size
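WRN at 20 nM final preincubated with compound 15 min at room temperature; reaction started with 100 nM fluorophore/quencher forked duplex oligonucleotide and 2 mM ATP final. Unwinding followed kinetically by red fluorescence (ex 525, em 598 nm).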
Pol iota inh – qHTS for Inhibitors of Polymerase Iota. Potency, µM (titrated, usually from 115 µM), for inactives: at the top dose activity, negative = inhibition, usual class: inhibitors. DNA polymerase iota (Homo sapiens), Q9UNA4. actives 1% (n = 390,000). Pol iota fluorescent replication assay, 10 min. AID 588590, 2011
Target sequence (Q9UNA4 whole entry, looked up): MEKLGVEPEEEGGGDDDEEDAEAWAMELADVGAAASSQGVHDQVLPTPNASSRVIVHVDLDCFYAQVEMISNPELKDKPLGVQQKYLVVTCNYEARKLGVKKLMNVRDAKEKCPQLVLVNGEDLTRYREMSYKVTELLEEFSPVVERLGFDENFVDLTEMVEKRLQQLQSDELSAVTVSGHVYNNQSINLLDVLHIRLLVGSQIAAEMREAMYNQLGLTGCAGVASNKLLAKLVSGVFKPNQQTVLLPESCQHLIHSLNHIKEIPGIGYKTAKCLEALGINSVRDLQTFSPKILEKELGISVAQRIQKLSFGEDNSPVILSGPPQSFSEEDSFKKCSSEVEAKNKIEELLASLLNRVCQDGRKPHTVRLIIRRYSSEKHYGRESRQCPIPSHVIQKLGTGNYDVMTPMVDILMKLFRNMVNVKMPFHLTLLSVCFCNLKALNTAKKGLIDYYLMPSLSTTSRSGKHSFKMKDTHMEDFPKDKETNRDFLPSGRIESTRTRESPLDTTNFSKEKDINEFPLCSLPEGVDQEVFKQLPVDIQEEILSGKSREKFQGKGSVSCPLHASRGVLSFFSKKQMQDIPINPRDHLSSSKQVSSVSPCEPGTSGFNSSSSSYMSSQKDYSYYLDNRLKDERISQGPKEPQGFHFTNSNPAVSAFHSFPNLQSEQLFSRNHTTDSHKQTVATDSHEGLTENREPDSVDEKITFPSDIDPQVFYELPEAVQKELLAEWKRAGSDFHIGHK
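Fluorescent replication assay read twice, at 0 min and 10 min after adding 50 nM (final) substrate. Enzyme (10 nM) and compounds were first incubated 15 min at room temperature; enzyme-free buffer wells were negative controls.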
Pol beta inh – qHTS Assay for Inhibitors of DNA Polymerase Beta; P06746; Pol beta primer extension/strand displacement, fluorescence kinetic; Potency, µM (highest dose often 114 µM), without a hit: at the highest dose activity change, negative = inhibition, hits mostly inhibitors; actives 1.3% (n = 340,000); also: % is scaled to controls: 0 for no effect and ±100 for the full control effect
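Values derive from four-parameter Hill fits of normalized kinetic data: reads at 0 and 10 min following addition of 50 nM substrate to 10 nM Pol beta preincubated 15 min with compound.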
Pol eta inh – qHTS for Inhibitors of Polymerase Eta | actives 1.2% (n = 390,000) | Potency, µM (series often up to 114 µM), inactives show at the top dose activity change, negative = inhibition, usual class: inhibitors | recombinant Pol eta, fluorescent DNA replication assay | AID 588591, 2011 | DNA polymerase eta (Homo sapiens), Q9Y253; also: % is scaled to controls: 0 for no effect and ±100 for the full control effect
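Pol eta (10 nM) was preincubated with compounds for 15 min at room temperature, after which fluorescent replication substrate (50 nM final) was added to start the reaction. Fluorescence was read kinetically at 0 and 10 min.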
An asterisk follows results filed as active; ? = inconclusive; . = not tested or not shown; ! = a repeat was not active; [ ] = another dose, or the depositor's remark. A selection: hits, their analogues and other compounds. The true share with any hit is near 2.4%. Calls follow the shape of the dose curve; as a rule, active = well fitted curve in the direction sought with a large enough effect; inconclusive = small, poorly fitted or top-dose-only effect, or another doubt; inactive = no such curve, though single readings can be large; an effect the other way counts as inactive or inconclusive. Potency is read from the fitted curve at half-maximal effect.

SMILES	Pol kappa inh	FEN1 inhibitor	WRN inhibitor	Pol iota inh	Pol beta inh	Pol eta inh
CCC(CO)Oc1cc(NC(=O)c2ccc(N)cc2)c2ncn(C(C)C)c2c1 (configuration not stated)	3%	-2%	-33%	?	.	89µM*
O=C(NCCN1CCCCC1)c1ccc(Cn2c(SCc3cccc(F)c3)nc3cccnc32)cc1	5%	-1%	.	35%	-1%	-16%
Clc1ccc2c(Cl)cc[n+](CCC3CCCCC3)c2c1	-14%	-20%	.	-18%	.	.
CCCCN(CCC(=O)O)c1ccc(/C=C/c2ccnc3ccccc23)cc1	-5%	-17%	.	17%	.	.
COc1ccc(OC)c(CNC(=O)C2CCN(c3ncnc4c3nc3n4CCCCC3)CC2)c1	-9%	1%	.	-7%	-2%	9%
O=C(O)CP(=O)(O)O	8%[60.1 µM]	-11%	0%	13µM*!	1%	-4%
O=C(COC(=O)c1ccc(S(=O)(=O)NCc2ccco2)cc1)NCc1ccccc1	?	0%	-9%	?	.	-14%
CN1CCN(c2ccnc(-c3ccoc3)n2)CC1	-1%[60.1 µM]	.	.	.	.	.
O=C(Nc1ccccc1Br)c1cnn2c1NC(=C1CC1)C=C2C(F)F	-19%	-4%	.	?	.	.
CCCCCCCCCCCCCCCCOCC(CO)OC(C)=O (configuration not stated)	4%[19.4 µM]	.	.	.	.	.
COc1ccc(-n2nc3c(N4CCC(C(=O)NCc5ccccc5C)CC4)nnc(C)c3c2C)cc1	-28%	-12%	-7%[11.6 µM]	?	79µM*	4%
CN(C)c1ccc(/C=C/c2cc[n+](C)cc2)cc1	-20%	?	79µM*	3%	-1%	-23%
Cc1ccc2cc3c(N)c(C(=O)Nc4c(C)[nH]c(=O)[nH]c4=O)sc3nc2c1	-28%	?	-30%[57.1 µM]	?	?	?
O=S(=O)(c1ccccc1Cl)N1CCN(c2nc(-c3cccs3)nc3ccccc23)CC1	6%	-16%	.	5%	.	.
Cc1ccnc(NS(=O)(=O)c2ccc(N3C(=O)c4ccccc4C3=O)cc2)n1	-3%	-1%	-11%	11%	28%	-16%
CCC(C)NC(=O)c1ccc2nc(-c3cccs3)c(-c3cccs3)nc2c1 (configuration not stated)	1%	12%	.	?	.	.
CCOC(=O)c1cccc(NC(=O)c2cc(-c3ccc(Cl)s3)nc3ccccc23)c1	-19%	16%	.	11%	4%	3%
CCOC(=O)SC1=N/C(=C\c2ccc(N(C)C)cc2)C(=O)S1	-13%	-1%	-20%	-29%[58.9 µM]	-19%	-6%
CCOc1ccc(CCNC(=O)c2cnc3sc(N4CCCCCC4)nn3c2=O)cc1	-1%	-1%	.	89µM*	-9%	-12%
CCc1ccc(S(=O)(=O)c2nnn3c2nc(Nc2ccc(NC(C)=O)cc2)c2sccc23)cc1	-20%	-6%	.	79µM*	-5%	?
COc1ccc2ccccc2c1C1CC(=O)N2CN(Cc3ccco3)CSC2=C1C#N (configuration not stated)	-42%	?	-11%	?	50µM*	89µM*
C[n+]1ccc(/C=C/c2ccc([N+](C)(C)C)cc2)c2ccccc21	?	22µM*	.	?	.	.
O=[N+]([O-])c1ccc(-c2c[nH]c(=S)[nH]2)cc1	?	-5%	-9%[11.6 µM]	?	?	40µM*
O=C1/C(=C/c2ccco2)SC(=S)N1C1CCS(=O)(=O)C1 (configuration not stated)	?	-9%	-21%	?	13µM*	-8%
Cc1nc(C#N)nc(Oc2ccccc2)c1Cl	6%	11%	.	11%	.	.
SMILES	Pol kappa inh	FEN1 inhibitor	WRN inhibitor	Pol iota inh	Pol beta inh	Pol eta inh
Cc1cc(C)n2nc3nc(N4CCCCC4)nc(-c4ccco4)c3c2n1	32µM*	?	?	?	10µM*	10µM*
O=C(c1ccco1)N1CCN(c2ncccn2)CC1	2%	-2%	7%	-10%	20%	-11%
O=C(CSc1nc2ccccc2c2nc3ccccc3n12)NCc1ccco1	?	?	-24%	?	8.9µM*	?
COc1ccc(CCNC(=O)/C=C/c2ccco2)cc1OC	-21%	-1%	-7%	?	11%	2%
COc1cc(/C=C2\SC(=S)N(NC(=O)c3ccc(O)cc3)C2=O)ccc1O	?	?	28µM*	50µM*	13µM*	?
Fc1ccc(C(c2ccc(F)cc2)N2CCN(C/C=C\c3ccccc3)CC2)cc1	-7%[19.4 µM]	.	.	.	.	.
Cc1ccc(-n2c(O)c(C=Nc3ccccc3-c3n[nH]c(=S)[nH]c3=O)c3ccccc3c2=O)c(C)c1	?	?	0%	45µM*	89µM*	?
Oc1ccc2ccccc2c1SSc1c(O)ccc2ccccc12	0%[60.1 µM]	.	.	.	.	.
Oc1ccc(/C=N/Nc2ccnc3cc(Cl)ccc23)c(O)c1O	45µM*	45µM*	?	?	14µM*	?
Cc1ccc2ccc3c(c2n1)NS(=O)(=O)c1ccc(C(F)(F)F)cc1-3	-13%	-24%	.	?	.	.
Nc1nnc(CC(=O)N/N=C/c2ccc(-c3ccc(F)cc3)o2)s1	-9%	3%	-14%	?	-15%	-10%
O=C(CSc1nccn1Cc1ccc(F)cc1)Nc1ccc2c(c1)OCCO2	-7%[60.1 µM]	-15%	.	9%	27%	-14%
Cc1ccc(C(=O)OCC(=O)NCc2cccs2)s1	2%	3%	9%	30%	.	0%
Cc1ccc(OCCCSc2nc(-c3ccc(C(C)(C)C)cc3)nc3cc(=O)[nH]n23)cc1C	-20%	?	.	1%	?	45µM*
CCn1nc(-c2ccccc2)c(-c2ccccc2)c(C(=O)OCCOC)c1=O	-4%	11%	.	2%	5%	-12%
Cc1cc(-c2ccccc2)nc2cc(C(=O)NCc3ccco3)nn12	?	-16%	-33%	?	?	45µM*
